Test system: FLT3
Set-up: species or system human, MV4-11 + K-562 + COLO205 + SK-N-BE2 + OVCAR-8
Conditions: read-out: apparent Kd; compound concentrations: 100 nM and 1000 nM (sheet 'Samples'), CATDS: 1; n = 1

Structure (SMILES)	potency estimated from few doses [nM]
CC(C)c1ccc2c(c1)NC(=O)/C2=N/Nc1ccc(S(N)(=O)=O)cc1 [GW300653X]	716
Cl.N#Cc1cccc(Nc2ncc(-c3ccccc3)o2)c1 [GW627834A]	344
Cl.NS(=O)(=O)c1cccc(Nc2cc(-c3ccc(F)cc3)n[nH]2)c1 [GW824645A_PKIS2]	342
Nc1ncnc2c1ncn2-c1ccc(Cl)cc1 [AH2635]	1610

Same assay, conditions: read-out: apparent Kd; compound concentrations:100 nM and 1000 nM (sheet 'Samples'); n = 1

Structure (SMILES)	potency estimated from few doses [nM]
C[C@@H](Oc1cc(-n2cnc3cc(-c4cnn(C)c4)ccc32)sc1C(N)=O)c1ccccc1Cl [GSK580432A]	1300
CC(C)c1ccc(Nc2nccc(-c3cnn4ncccc34)n2)cc1 [GW805758X]	1170
CCS(=O)(=O)c1ccc(OC)c(Nc2ncc(-c3cccc(OC)c3)o2)c1 [GW580509X]	1130
C/C(Nc1ccc(S(N)(=O)=O)cc1)=C1/C(=O)Nc2ccccc21 [GW335962X]	524
CN(C)C/C=C/C(=O)Nc1ccc(C(=O)Nc2cccc(Nc3ncc(Cl)c(-c4c[nH]c5ccccc45)n3)c2)cc1 [THZ1]	1310

Test system: FLT4
Set-up: species or system human, MV4-11 + K-562 + COLO205 + SK-N-BE2 + OVCAR-8
Conditions: read-out: apparent Kd; compound concentrations:100 nM and 1000 nM (sheet 'Samples'); n = 1

Structure (SMILES)	potency estimated from few doses [nM]
C[C@@H](Oc1cc(-n2cnc3cc(-c4cnn(C)c4)ccc32)sc1C(N)=O)c1ccccc1Cl [GSK580432A]	1610
CN(C)C/C=C/C(=O)Nc1ccc(C(=O)Nc2cccc(Nc3ncc(Cl)c(-c4c[nH]c5ccccc45)n3)c2)cc1 [THZ1]	904
CCS(=O)(=O)c1ccc(OC)c(Nc2ncc(-c3cccc(-c4ccccc4F)c3)o2)c1 [GW678313X]	423
COc1cc(OC)cc(-c2cc3cnc(N)nc3nc2NC(=O)NC(C)(C)C)c1 [PFE-PKIS_3]	1380
